Data on one compound can be found in PubChem BioAssay (NCATS).

The nature of assay [1]: NFAT Signaling Pathway (AID 444; active = well fitted curve in either direction with a large enough effect, not every such curve was filed as active;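 note: carbachol stimulus at about its EC50 of 1 µM final; % is set by controls: 0 for no effect and ±100 for the full control effect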). As to conditions: Jurkat NFAT-bla M1, carbachol, beta-lactamase ratio, 5 h; at 38 µM (top of the series). The method, boiled down:
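Jurkat cells with NFAT-driven β-lactamase reporter and co-expressed M1 receptor, stimulated with carbachol (final 1 uM, ~EC50), compound titration, 5 h at 37 °C. CCF4 loaded 1 h at RT; 460/530 nm ratio gave %activity and AC50.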

Assay [2] is described as follows: Stat Signaling Pathway (AID 446; active = well fitted curve in either direction with a large enough effect, not every such curve was filed as active;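 note: ME-180 cervical cancer cells given 40 pM IL-6 alongside compound; SIE-controlled beta-lactamase reporter measured as 460/530 nm FRET emission ratio; % is set by controls: 0 for no effect and ±100 for the full control effect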). As to conditions: ME-180 SIE beta-lactamase reporter, IL-6 stimulated, 5 h; at 38 µM (top of the series). In outline:
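Screening format detects activators and inhibitors alike: ME-180 SIE-bla cells stimulated at 40 pM IL-6 for 5 hrs with compound, then dual-emission beta-lactamase read at 405 nm excitation.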

In assay [3] the target is Glucocorticoid receptor (Homo sapiens) (UniProt P04150). Description: GR-GFP Redistribution (AID 450;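 active = compounds whose dose series gives a full or clear partial fitted curve of increased nuclear translocation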; note: potency is the fitted concentration of half-maximal effect). As to conditions: U2OS GR-GFP nuclear translocation, laser cytometry, 2 h.
Chain of Glucocorticoid receptor (Homo sapiens) (P04150 whole entry, looked up, the tested form may be a part): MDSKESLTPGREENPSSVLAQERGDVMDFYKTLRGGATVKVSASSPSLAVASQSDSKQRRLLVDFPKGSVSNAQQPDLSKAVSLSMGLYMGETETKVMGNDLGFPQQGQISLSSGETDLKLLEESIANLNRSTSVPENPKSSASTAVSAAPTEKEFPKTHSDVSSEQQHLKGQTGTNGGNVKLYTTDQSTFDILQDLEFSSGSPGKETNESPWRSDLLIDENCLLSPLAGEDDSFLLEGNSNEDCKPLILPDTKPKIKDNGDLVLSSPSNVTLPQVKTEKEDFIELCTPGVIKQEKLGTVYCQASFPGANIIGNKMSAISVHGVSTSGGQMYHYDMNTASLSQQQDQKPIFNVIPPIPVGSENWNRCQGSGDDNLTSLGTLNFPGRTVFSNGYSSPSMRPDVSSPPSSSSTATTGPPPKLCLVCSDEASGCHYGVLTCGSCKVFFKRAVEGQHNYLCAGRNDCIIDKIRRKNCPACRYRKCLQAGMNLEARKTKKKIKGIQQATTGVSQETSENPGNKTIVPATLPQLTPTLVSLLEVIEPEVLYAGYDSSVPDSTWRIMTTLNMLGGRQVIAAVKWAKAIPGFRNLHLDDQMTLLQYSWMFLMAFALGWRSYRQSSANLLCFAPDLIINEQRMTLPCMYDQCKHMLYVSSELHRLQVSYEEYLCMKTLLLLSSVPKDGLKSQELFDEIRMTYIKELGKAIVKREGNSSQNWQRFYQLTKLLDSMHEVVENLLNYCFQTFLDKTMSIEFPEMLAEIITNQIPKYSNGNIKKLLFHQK
The target is the same in assay [4]. Description: GR-EFC Redistribution (AID 451; calls by dose curve; note: potency is the fitted concentration of half-maximal effect). As to conditions: CHO-K1 GR-EFC translocation, beta-gal luminescence, 2 h. The method, boiled down: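 CHO-K1 cells expressing nuclear EA and GR-ED fragments of b-gal; compounds titrated up to 46 uM final, 2 h at 37 C. GR nuclear translocation read as complemented b-gal luminescence after 1 h RT detection.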
Assay [5] concerns the target Mitogen-activated protein kinase 10 (Mus musculus) (UniProt Q61831). The assay is described as follows: JNK3 AlphaScreen Assay (AID 530; active = well fitted curve in either direction with a large enough effect, not every such curve was filed as active;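 note: kinase came from lysate of stimulated human HepG2 cells; signal reports phosphorylation of biotinylated GST-cJun 1-79 at Ser73 with 10 µM ATP; % is set by controls: 0 for no effect and ±100 for the full control effect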). In outline:
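Pre-activated (IL-1β/TNFα) JNK3 in HepG2 lysates phosphorylates biotin-GST-cJun(1-79), 10 uM ATP; anti-phospho-cJun(Ser73) AlphaScreen read at room temperature, pH 7.6 Tris buffer. Compounds pre-incubated 15 min as titrations.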

Assay [6] addresses 3',5'-cyclic-AMP phosphodiesterase 4B (Homo sapiens) (UniProt Q07343). The assay is described as follows: qHTS Assay for Inhibitors of PDE-IV (AID 607; active = well fitted activation curve with a large enough effect in the main read-out, with a control signal flat, not every such curve was filed as active; note: % of control where 0% means no effect). The method, boiled down: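 The readout is membrane depolarisation from a cAMP-sensing CNG channel, detected with a potential dye at ex 535/em 590. Cells were HEK293-derived (endogenous PDE-IV) at 1000 cells/well, titrated up to 22.9 uM final.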

The target in assay [7] is Guanine nucleotide-binding protein G(i) subunit alpha-1 (Homo sapiens) (UniProt P63096). Description: qHTS Assay for Inhibitors of RGS12 GoLoco Motif Activity (Green Fluorophore) (AID 879).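 Note: 0% = labeled peptide with Gαi1 and full inhibition = labeled peptide alone without protein; negative values mean loss of peptide binding seen as reduced polarization.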 In outline:
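Fluorescence polarization assay: 50 nM Gαi1 with 10 nM FITC-labeled RGS12 GoLoco peptide in 10 mM Tris pH 7.5, 150 mM NaCl, 0.1 mM GDP, 0.05% NP40, 10 min at room temperature with compound.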

For assay [8], the target named is Cytochrome P450 2C9 (Homo sapiens) (UniProt P11712). Description: qHTS Assay for Inhibitors and Substrates of Cytochrome P450 2C9 (AID 883). Note: potency is the fitted concentration of half-maximal effect; nearly all actives have a fitted effect of over 60% in size. The method, boiled down: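 Signal: luciferase luminescence reporting luciferin produced by CYP2C9. Conditions: 10nM enzyme, Luciferin-H 100uM at KM, 25mM KPO4, 37C, 60 min NADPH-driven reaction. Reference: 57uM sulphaphenazole as 100% inhibition.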
Chain of Cytochrome P450 2C9 (Homo sapiens) (P11712 whole entry, looked up): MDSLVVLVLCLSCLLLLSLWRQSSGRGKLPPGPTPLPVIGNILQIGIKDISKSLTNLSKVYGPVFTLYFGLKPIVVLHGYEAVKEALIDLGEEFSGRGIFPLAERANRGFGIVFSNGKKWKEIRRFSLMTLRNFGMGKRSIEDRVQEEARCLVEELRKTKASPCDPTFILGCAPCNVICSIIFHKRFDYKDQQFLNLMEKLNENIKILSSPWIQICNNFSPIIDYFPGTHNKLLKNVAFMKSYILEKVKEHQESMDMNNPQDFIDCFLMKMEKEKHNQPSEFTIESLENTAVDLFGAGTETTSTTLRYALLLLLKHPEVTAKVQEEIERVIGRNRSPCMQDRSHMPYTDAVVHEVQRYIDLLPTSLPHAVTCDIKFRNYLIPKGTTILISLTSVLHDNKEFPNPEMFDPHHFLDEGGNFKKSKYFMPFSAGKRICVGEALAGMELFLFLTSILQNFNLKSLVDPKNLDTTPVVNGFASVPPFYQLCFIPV

The target in assay [9] is Pyruvate kinase (Leishmania mexicana) (UniProt Q27686). The assay is described as follows: qHTS Validation Assay for Inhibitors of Leishmania Mexicana Pyruvate Kinase (AID 945).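 Note: 0% = DMSO only neutral control wells.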 The method, boiled down: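 Eight-point qHTS titrations in triplicate, data normalized to DMSO neutral control. Reaction: 0.2 nM LmPYK E451W mutant, 0.5 mM PEP, 0.1 mM ADP, 7 mM MgCl2, pH 7.2, one hour at room temperature; luminescent ATP detection.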
Chain of Pyruvate kinase (Leishmania mexicana) (Q27686 2-499 E452W): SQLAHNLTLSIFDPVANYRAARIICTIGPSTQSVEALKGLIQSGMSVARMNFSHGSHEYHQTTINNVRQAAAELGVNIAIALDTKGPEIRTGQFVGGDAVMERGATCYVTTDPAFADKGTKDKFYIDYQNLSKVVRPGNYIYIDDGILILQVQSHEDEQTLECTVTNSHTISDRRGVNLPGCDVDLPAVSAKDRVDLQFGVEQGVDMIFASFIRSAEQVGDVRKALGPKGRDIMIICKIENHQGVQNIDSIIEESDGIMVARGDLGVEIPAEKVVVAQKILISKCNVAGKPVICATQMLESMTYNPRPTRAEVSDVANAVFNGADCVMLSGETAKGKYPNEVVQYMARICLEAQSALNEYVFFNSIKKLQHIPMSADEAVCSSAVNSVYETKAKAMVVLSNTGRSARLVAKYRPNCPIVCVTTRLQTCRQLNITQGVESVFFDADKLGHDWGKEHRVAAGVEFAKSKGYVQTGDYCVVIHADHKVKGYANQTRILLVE

Assay [10] has as its target Pyruvate kinase PKM (Homo sapiens) (UniProt P14618). The assay is described as follows: qHTS Assay for Activators of Human Muscle Pyruvate Kinase (AID 954; active = well fitted curve in the direction sought with a large enough effect, not every such curve was filed as active;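 note: 0% = uninhibited enzyme and -100% = no enzyme or full thiadiazolimine inhibition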). The method, boiled down:
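Reaction: 0.1 nM purified PKM2 with 0.5 mM phosphoenolpyruvate and 0.1 mM ADP, room temperature, 1 h. Readout: luciferase-based ATP luminescence after stop reagent. Activators judged against a 0.3 nM enzyme column.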

Assay [11] deals with alpha-glucosidase (Oryza sativa, rice) (UniProt Q653V4). The assay is described as follows: Counterscreen for Glucocerebrosidase Inhibitors: qHTS Assay for Rice alpha-Glucosidase at pH 5.0 (AID 997).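 Note: 0% = full activity with enzyme and -100% = basal without enzyme.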 In outline:
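Rice alpha-glucosidase (4 nM final) with 400 uM 4-methylumbelliferyl-alpha-D-glucopyranoside in citrate buffer pH 5.0, 20 min at room temperature, stopped at pH 10; fluorescence 365/440 nm, compounds 0.7 nM–77 uM, AC50 from Hill fits.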

The nature of assay [12]: Validation of Assay for Modulators of Lamin A Splicing (AID 1459; active = well fitted curve in the direction sought with a large enough effect in the signal ratio; the % refers to the signal ratio;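 note: cells exposed to compound for two days before reading; 0% is about no effect; ratio rise marks activators and ratio drop marks inhibitors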). The method, boiled down:
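S3 HeLa stably expressing lamin A-EGFP splicing minigene and DsRed2, 600 cells/well in Opti-MEM with 2% FBS, treated 48 h at 37C; laser-scanning cytometry gives GFP/RFP total intensity ratio; ancitabine positive control, 0.5% DMSO vehicle.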

Assay [13] in a line: qHTS Assay for Lipid Storage Modulators (AID 1519; calls by dose curve). Conditions: Drosophila S3 cells, BODIPY lipid droplet/cell ratio, laser cytometry, cells loaded with oleic acid. In outline: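 Cells seeded at 5,000 per well were treated with compounds over a concentration series and loaded with oleic acid (400 uM, as added). Lipid droplet fluorescence (488 nm excitation, 500-530 nm channel) was read by laser-scanning cytometry and normalized to 20 uM Triacsin C.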

A short description of assay [14]: Counterscreen for APE1 Inhibitors: Fluorescent Dye Displacement Validation Assay (AID 1707).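 Note: plate controls were ThO with dsDNA and no compound for no effect and ThO without dsDNA for full effect.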 In outline:
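Assay buffer: Tris-HCl pH7.5 with 50mM NaCl, 2 mM MgCl2, 0.01% Tween-20. Dye 250 nM, duplex 50 nM final. Readout: decrease in ThO endpoint fluorescence, 480 nm excitation, 540 nm emission.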

In assay [15] the target is Endonuclease 4 (Escherichia coli (strain K12)) (UniProt P0A6C1). Description: Counterscreen for APE1 Inhibitors: qHTS Validation Assay for Inhibitors of Endonuclease IV (AID 1708). Note: % is set by controls: 0 for no effect and ±100 for the full control effect. In outline:
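E. coli EndoIV at 2 nM final, preincubated 15 min at room temperature with compound, then 50 nM TAMRA/BHQ-2 THF abasic-site duplex added. Buffer: 50 mM Tris-HCl pH 7.5, 50 mM NaCl, 2 mM MgCl2, 1 mM DTT, 0.01% Tween-20. Kinetic fluorescence increase, third minus first read.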

Assay [16] in a line: qHTS for differential inhibitors of proliferation of Plasmodium falciparum line GB4 (AID 1816).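 Note: potency is the fitted concentration of half-maximal effect; parasite growth measured after 72 h incubation.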 Conditions: Potency: Plasmodium falciparum GB4 proliferation inhibition.
Assay [17] can be described thus: qHTS for differential inhibitors of proliferation of Plasmodium falciparum line 3D7 (AID 1876).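 Note: parasite growth measured after three days of culture; 0% = vehicle wells and -100% = reference inhibitor wells.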

Inconclusive results are not listed. The source made the active and inactive calls. Unless noted, calls come from the whole dose curve; as a rule, active = well fitted curve in the direction sought with a large enough effect; inconclusive = small, poorly fitted or top-dose-only effect, or another doubt; inactive = no such curve, though single readings can be large; an effect the other way counts as inactive or inconclusive. A value given as a limit tells only on which side of the number the result lay.

Chain of 3',5'-cyclic-AMP phosphodiesterase 4B (Homo sapiens) (Q07343 whole entry, looked up): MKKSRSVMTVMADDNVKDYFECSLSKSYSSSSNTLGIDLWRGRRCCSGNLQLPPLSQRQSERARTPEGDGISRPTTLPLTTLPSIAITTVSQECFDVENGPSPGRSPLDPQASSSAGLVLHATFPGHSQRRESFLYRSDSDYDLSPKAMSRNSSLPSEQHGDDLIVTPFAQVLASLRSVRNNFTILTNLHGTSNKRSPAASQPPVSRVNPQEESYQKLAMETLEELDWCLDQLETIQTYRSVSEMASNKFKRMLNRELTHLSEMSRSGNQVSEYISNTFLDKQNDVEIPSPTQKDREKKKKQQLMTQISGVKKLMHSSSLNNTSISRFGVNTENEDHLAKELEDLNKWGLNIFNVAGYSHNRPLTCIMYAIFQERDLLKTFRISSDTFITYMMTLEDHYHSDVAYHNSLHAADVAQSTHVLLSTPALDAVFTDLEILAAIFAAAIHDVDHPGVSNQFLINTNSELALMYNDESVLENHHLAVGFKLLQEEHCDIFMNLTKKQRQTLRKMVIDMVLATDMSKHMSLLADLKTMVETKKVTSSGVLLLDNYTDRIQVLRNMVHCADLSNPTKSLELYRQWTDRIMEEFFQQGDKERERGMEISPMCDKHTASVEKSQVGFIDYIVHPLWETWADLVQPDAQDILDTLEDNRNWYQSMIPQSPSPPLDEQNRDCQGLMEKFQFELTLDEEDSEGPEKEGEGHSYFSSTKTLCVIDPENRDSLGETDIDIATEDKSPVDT
Chain of Pyruvate kinase PKM (Homo sapiens) (P14618 whole entry, looked up): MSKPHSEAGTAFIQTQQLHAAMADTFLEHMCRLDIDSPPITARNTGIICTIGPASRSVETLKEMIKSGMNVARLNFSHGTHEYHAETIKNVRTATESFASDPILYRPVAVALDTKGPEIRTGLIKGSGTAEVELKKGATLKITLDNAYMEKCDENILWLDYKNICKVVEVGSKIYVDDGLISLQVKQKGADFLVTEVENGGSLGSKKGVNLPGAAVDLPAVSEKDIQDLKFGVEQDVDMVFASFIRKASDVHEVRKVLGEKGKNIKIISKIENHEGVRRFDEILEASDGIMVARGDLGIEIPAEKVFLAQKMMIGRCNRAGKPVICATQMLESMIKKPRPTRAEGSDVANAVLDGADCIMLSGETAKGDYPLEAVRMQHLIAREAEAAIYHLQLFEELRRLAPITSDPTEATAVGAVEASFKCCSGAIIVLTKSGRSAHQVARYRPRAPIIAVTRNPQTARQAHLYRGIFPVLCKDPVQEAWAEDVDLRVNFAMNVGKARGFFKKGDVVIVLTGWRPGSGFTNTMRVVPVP
Chain of Guanine nucleotide-binding protein G(i) subunit alpha-1 (Homo sapiens) (P63096 whole entry, looked up): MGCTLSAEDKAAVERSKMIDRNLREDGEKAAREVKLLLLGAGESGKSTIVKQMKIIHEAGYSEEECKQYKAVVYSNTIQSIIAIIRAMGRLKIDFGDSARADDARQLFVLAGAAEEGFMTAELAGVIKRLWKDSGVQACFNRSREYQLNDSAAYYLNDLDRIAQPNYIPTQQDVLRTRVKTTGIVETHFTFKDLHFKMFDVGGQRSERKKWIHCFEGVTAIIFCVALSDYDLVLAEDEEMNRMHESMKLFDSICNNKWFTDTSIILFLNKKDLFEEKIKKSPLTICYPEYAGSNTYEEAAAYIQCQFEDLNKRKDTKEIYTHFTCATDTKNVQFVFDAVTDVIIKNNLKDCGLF

On to `O=C(OCCN1CCCCC1)c1c[nH]c2ccccc12`, for which the activity change, negative = inhibition in assay [1] was -11% (inactive); in [13] (at 57.5 µM (top of the series)), -1.63% (inactive). Further, the activity, negative = inhibition in assay [2] was -6.33% (inactive). The Potency in assay [3] is > 46 µM (inactive); in [4], > 46 µM (inactive); in assay [8] it was 2 µM (active); in assay [16] it was 10 µM (active). Further, the Potency entry in assay [5], in [6], in [9], in [14], in assay [15] and in assay [17] was “inactive” each time. Besides, the outcome in [7], in [10], in [11] and in [12] was inactive. Besides, the max response in assay [13] (measured here: cell count channel max response) was -19.5%; in assay [13] (measured here: lipid channel max response), -30.4%.
